Legend:
Assay in all cases: DAPPL (digital affinity profiling via proximity ligation, sequencing); 10 mM Tris-HCl pH 7.5, 50 mM NaCl, 1 mM DTT, 4% glycerol, room temperature, 30 min; GST-TFs on glutathione beads, 16-mer random dsDNA library, 0.1% formaldehyde crosslink after washing; high values mean tight binding
[1] = target: T1, FEV (Homo sapiens, UniProt Q99581 1-238); conditions: protein: recombinant; tags: N-terminal GST; dsDNA, one strand shown
T1 sequence: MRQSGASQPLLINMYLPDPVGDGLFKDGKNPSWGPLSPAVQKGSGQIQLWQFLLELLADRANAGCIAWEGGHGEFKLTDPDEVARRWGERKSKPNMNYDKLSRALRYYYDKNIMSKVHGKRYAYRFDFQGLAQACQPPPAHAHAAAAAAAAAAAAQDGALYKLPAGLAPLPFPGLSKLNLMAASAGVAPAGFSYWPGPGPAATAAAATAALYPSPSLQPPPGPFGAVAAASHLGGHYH
Procedure, shortened: (§1)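 Binding signal is defined as a hexamer's read frequency for one factor over its frequency for the tag-only sample. To obtain reads, GST-fused human transcription factors were expressed in yeast, captured on glutathione beads, barcoded with DNA and pooled with that sample. Pools met 200 nmole of a 16-mer random double-stranded DNA library in Tris/NaCl/DTT/glycerol buffer for 30 min at room temperature before washing, 0.1% formaldehyde crosslinking, proximity ligation (BsaI/T4 ligase, 1 h, 37 °C), PCR and Illumina NextSeq500 sequencing.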

[2] = target: ETV5 (Homo sapiens, UniProt P41161 1-510); conditions: protein: recombinant; tags: N-terminal GST; dsDNA, one strand shown
Procedure, shortened: as §1

[3] = target: HSF1 (Homo sapiens, UniProt Q00613 1-529); conditions: protein: recombinant; tags: N-terminal GST; chain copies: 3; dsDNA, one strand shown
Procedure, shortened: as §1

[4] = target: T2, SPIC (Homo sapiens, UniProt Q8N5J4 1-248); conditions: protein: recombinant; tags: N-terminal GST; dsDNA, one strand shown
T2 sequence: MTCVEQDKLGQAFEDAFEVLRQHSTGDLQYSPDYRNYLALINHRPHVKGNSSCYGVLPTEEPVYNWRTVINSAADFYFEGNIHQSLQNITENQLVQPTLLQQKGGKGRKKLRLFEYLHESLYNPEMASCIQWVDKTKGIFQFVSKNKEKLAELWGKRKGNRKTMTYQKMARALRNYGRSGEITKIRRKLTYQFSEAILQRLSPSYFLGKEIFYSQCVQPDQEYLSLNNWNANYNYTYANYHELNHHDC
Procedure, shortened: as §1

[5] = target: ELF4 (Homo sapiens, UniProt Q99607 1-663); conditions: protein: recombinant; tags: N-terminal GST; dsDNA, one strand shown
Procedure, shortened: as §1

[6] = target: T3, ELK4 (Homo sapiens, UniProt P28324-2 1-405); conditions: protein: recombinant; tags: N-terminal GST; dsDNA, one strand shown
T3 sequence: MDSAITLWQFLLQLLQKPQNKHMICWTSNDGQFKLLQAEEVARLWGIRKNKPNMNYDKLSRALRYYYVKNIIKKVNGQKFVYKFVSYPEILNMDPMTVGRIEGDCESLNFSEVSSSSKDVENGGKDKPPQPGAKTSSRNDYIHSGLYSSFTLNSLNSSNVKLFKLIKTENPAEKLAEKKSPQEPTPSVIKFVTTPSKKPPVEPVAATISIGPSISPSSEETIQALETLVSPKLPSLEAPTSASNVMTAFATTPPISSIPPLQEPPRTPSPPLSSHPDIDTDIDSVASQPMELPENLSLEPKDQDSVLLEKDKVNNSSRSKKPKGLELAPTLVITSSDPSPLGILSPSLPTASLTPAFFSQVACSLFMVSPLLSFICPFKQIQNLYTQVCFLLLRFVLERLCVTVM
Procedure, shortened: as §1

[7] = target: T4, ETV2 (Homo sapiens, UniProt O00321 1-342); conditions: protein: recombinant; tags: N-terminal GST; dsDNA, one strand shown
T4 sequence: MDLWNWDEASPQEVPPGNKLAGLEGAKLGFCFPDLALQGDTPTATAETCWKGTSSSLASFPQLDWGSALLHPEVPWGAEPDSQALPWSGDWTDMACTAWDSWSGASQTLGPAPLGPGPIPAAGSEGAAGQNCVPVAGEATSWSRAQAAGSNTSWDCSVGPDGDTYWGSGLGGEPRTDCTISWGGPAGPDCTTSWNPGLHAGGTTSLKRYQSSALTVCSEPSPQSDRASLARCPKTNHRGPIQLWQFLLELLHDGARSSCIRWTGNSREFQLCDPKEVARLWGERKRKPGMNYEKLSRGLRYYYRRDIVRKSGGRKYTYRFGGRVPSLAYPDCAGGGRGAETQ
Procedure, shortened: as §1

[8] = target: T5, ELF3 (Homo sapiens, UniProt P78545 1-371); conditions: protein: recombinant; tags: N-terminal GST; dsDNA, one strand shown
T5 sequence: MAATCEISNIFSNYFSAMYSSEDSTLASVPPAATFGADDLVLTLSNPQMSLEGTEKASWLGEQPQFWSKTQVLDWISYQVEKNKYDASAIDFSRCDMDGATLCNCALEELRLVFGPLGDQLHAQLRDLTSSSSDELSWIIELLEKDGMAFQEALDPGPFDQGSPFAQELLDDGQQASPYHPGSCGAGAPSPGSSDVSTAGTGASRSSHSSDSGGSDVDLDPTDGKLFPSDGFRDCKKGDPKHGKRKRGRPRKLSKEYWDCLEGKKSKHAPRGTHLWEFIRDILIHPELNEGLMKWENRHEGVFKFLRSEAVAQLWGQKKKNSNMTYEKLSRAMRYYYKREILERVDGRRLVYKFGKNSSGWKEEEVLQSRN
Procedure, shortened: as §1

[9] = target: CRX (Homo sapiens, UniProt O43186 1-299); conditions: protein: recombinant; tags: N-terminal GST; dsDNA, one strand shown
Procedure, shortened: as §1

[10] = target: ETV1 (Homo sapiens, UniProt P50549 1-477); conditions: protein: recombinant; tags: N-terminal GST; dsDNA, one strand shown
Procedure, shortened: as §1

[11] = target: T6, ERF (Homo sapiens, UniProt P50548 1-548); conditions: protein: recombinant; tags: N-terminal GST; dsDNA, one strand shown
T6 sequence: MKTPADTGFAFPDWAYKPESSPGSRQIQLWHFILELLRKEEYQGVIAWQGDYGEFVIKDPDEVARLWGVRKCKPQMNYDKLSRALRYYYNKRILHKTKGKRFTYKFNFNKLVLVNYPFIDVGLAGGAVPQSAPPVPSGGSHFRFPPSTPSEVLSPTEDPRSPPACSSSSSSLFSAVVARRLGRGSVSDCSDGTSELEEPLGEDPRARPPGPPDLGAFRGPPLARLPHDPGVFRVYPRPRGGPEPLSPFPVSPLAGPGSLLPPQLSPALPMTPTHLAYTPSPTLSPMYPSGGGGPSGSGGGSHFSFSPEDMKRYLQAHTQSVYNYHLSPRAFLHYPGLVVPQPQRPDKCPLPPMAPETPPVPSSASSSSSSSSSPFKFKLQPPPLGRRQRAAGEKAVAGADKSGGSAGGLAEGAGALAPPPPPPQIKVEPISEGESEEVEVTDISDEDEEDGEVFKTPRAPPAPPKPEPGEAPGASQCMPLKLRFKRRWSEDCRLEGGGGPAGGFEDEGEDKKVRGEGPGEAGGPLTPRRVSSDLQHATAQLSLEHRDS
Procedure, shortened: as §1

[12] = target: T7, ETV3L (Homo sapiens, UniProt Q6ZN32 1-361); conditions: protein: recombinant; tags: N-terminal GST; dsDNA, one strand shown
T7 sequence: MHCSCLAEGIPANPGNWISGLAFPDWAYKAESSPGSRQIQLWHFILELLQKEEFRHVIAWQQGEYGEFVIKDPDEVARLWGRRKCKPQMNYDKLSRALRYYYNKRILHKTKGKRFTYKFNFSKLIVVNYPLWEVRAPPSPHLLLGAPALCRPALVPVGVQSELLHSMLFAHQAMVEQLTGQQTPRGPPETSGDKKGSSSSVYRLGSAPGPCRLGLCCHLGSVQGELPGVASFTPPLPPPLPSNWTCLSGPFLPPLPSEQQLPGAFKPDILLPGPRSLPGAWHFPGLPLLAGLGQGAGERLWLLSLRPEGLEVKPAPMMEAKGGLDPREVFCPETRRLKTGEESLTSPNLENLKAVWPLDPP
Procedure, shortened: as §1

[13] = target: T8, ETS2 (Homo sapiens, UniProt P15036 1-469); conditions: protein: recombinant; tags: N-terminal GST; dsDNA, one strand shown
T8 sequence: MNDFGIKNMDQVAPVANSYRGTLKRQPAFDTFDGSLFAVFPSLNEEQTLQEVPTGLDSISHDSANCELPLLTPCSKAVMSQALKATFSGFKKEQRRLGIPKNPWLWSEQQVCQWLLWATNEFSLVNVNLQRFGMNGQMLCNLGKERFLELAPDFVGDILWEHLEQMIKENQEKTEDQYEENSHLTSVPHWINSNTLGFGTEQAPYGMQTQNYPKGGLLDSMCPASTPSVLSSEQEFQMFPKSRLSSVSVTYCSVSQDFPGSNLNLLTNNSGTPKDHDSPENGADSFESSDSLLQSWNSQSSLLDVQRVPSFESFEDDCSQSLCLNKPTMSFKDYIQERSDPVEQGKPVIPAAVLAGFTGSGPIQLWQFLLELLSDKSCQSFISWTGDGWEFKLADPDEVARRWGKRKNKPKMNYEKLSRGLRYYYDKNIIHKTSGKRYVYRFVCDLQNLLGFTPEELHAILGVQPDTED
Procedure, shortened: as §1

[14] = target: T9, SPDEF (Homo sapiens, UniProt O95238 1-335); conditions: protein: recombinant; tags: N-terminal GST; dsDNA, one strand shown
T9 sequence: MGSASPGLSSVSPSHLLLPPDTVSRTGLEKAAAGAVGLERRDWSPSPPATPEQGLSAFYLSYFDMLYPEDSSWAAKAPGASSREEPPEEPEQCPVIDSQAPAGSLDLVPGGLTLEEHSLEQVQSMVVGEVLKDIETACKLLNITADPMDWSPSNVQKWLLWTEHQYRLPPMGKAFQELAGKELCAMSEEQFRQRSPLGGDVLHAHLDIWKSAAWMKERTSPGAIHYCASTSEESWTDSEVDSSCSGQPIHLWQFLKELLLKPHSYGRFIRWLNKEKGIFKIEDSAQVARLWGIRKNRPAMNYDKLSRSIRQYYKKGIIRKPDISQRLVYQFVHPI
Procedure, shortened: as §1

[15] = target: T10, ETV7 (Homo sapiens, UniProt Q9Y603 1-341); conditions: protein: recombinant; tags: N-terminal GST; dsDNA, one strand shown
T10 sequence: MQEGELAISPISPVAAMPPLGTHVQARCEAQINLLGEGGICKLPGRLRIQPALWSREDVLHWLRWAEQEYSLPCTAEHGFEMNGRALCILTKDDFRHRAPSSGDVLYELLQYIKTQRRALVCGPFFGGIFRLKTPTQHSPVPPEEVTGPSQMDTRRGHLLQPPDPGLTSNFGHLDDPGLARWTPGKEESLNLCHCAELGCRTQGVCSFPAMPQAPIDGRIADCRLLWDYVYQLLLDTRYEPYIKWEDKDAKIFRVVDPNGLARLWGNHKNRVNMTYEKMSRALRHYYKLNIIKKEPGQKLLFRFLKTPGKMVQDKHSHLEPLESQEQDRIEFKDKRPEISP
Procedure, shortened: as §1

[16] = target: T11, ELF5 (Homo sapiens, UniProt Q9UKW6-2 1-255); conditions: protein: recombinant; tags: N-terminal GST; dsDNA, one strand shown
T11 sequence: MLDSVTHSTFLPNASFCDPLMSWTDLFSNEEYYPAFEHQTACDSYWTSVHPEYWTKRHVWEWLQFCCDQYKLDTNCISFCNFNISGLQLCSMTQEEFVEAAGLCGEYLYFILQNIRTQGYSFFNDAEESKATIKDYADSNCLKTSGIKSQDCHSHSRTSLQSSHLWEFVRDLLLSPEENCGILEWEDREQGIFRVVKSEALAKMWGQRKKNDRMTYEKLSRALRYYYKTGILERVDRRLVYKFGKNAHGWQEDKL
Procedure, shortened: as §1

[17] = target: T12, ETV3 (Homo sapiens, UniProt P41162-2 1-143); conditions: protein: recombinant; tags: N-terminal GST; dsDNA, one strand shown
T12 sequence: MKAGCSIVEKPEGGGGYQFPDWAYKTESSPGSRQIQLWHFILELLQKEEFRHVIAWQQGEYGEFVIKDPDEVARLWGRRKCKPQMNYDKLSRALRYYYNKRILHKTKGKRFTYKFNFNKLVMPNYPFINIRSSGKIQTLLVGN
Procedure, shortened: as §1

[18] = target: ETV6 (Homo sapiens, UniProt P41212 1-452); conditions: protein: recombinant; tags: N-terminal GST; dsDNA, one strand shown
Procedure, shortened: as §1

ETV6, sequence (P41212 whole entry): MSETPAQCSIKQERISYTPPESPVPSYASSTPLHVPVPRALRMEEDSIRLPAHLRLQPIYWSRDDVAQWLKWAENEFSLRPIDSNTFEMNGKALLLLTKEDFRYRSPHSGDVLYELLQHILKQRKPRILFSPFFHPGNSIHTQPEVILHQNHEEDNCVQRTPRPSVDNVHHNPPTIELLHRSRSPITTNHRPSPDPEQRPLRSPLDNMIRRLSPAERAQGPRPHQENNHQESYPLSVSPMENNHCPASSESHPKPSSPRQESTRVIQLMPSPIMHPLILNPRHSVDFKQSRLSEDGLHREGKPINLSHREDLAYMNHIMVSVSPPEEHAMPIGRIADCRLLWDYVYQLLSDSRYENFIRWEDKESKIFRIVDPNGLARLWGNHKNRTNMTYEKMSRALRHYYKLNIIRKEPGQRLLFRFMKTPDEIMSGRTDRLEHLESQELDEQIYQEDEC
ELF4, sequence (Q99607 whole entry): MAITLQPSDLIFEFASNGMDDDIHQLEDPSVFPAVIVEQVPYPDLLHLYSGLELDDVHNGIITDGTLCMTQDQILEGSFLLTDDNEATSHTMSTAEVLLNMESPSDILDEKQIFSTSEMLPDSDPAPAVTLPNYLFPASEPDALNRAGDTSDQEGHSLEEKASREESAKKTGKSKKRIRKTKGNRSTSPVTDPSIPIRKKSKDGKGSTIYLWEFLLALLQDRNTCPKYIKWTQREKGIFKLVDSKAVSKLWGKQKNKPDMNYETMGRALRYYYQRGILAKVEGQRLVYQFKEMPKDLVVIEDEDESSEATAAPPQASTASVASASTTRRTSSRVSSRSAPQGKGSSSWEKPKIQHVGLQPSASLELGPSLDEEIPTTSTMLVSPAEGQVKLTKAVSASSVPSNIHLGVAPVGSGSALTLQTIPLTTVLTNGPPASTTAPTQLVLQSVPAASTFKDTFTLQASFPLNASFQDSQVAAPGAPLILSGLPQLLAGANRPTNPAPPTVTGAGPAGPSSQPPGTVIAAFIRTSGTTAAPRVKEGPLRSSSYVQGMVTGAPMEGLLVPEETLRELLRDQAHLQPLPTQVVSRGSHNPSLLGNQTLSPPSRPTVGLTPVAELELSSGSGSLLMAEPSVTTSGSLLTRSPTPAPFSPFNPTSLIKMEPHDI
HSF1, sequence (Q00613 whole entry): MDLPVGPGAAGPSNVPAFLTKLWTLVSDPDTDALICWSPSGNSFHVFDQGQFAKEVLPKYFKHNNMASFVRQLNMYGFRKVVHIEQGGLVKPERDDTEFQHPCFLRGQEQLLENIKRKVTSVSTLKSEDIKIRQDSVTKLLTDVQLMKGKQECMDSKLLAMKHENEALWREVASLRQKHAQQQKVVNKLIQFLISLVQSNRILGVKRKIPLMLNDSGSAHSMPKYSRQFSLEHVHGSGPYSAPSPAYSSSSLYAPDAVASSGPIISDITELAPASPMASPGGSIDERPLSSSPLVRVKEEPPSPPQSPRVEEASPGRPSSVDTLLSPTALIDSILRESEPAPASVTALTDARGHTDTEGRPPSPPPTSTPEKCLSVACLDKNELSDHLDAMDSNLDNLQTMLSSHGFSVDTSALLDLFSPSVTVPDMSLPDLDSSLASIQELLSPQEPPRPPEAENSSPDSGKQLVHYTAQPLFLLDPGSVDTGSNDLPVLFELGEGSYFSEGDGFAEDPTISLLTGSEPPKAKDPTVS
ETV1, sequence (P50549 whole entry): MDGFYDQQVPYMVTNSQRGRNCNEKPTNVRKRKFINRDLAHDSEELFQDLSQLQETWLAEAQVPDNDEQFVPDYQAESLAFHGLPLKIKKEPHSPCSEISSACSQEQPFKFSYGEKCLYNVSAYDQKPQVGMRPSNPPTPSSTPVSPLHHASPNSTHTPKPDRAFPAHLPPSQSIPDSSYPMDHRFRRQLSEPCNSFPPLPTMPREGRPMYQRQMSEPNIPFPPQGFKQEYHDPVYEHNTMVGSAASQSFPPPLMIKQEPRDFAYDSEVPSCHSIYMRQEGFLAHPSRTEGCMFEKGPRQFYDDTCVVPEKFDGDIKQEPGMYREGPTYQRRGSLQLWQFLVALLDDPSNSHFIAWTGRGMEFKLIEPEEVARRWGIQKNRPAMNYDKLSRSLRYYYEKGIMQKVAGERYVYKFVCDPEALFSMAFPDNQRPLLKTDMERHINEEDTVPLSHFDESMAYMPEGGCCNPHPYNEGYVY
ETV5, sequence (P41161 whole entry): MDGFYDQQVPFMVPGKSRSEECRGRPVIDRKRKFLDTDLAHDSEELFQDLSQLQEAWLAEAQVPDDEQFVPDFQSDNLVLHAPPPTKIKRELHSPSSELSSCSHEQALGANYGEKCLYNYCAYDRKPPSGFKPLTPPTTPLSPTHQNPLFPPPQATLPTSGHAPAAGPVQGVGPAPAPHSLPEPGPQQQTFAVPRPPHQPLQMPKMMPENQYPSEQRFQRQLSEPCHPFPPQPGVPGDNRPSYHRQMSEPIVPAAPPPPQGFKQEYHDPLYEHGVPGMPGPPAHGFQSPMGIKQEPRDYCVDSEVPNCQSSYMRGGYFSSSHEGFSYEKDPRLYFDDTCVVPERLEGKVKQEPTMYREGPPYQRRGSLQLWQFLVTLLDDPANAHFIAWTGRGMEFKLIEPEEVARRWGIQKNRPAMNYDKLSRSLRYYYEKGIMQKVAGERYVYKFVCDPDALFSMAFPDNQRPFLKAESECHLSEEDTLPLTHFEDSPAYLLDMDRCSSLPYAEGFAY
CRX, sequence (O43186 whole entry): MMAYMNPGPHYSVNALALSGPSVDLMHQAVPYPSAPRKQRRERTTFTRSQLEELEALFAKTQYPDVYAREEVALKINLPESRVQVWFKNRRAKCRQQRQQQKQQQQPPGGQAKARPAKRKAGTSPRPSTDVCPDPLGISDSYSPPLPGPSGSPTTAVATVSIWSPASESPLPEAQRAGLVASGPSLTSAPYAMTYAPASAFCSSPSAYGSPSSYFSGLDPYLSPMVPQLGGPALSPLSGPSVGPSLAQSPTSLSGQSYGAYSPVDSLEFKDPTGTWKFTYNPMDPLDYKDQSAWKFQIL

Sequence: TAGTGG
- binding signal [1]: 1.21 fold enrichment (6-mer frequency, TF over GST control)
- binding signal [2]: 1.11 fold enrichment (6-mer frequency, TF over GST control)
- binding signal [3]: 1.33 fold enrichment (6-mer frequency, TF over GST control)
- binding signal [4]: 1.24 fold enrichment (6-mer frequency, TF over GST control)
- binding signal [5]: 1.15 fold enrichment (6-mer frequency, TF over GST control)
- binding signal [6]: 1.37 fold enrichment (6-mer frequency, TF over GST control)
- binding signal [7]: 1.15 fold enrichment (6-mer frequency, TF over GST control)
- binding signal [8]: 1.1 fold enrichment (6-mer frequency, TF over GST control)
- binding signal [9]: 1.52 fold enrichment (6-mer frequency, TF over GST control)
- binding signal [10]: 1.14 fold enrichment (6-mer frequency, TF over GST control)
- binding signal [11]: 1.18 fold enrichment (6-mer frequency, TF over GST control)
- binding signal [12]: 1.15 fold enrichment (6-mer frequency, TF over GST control)
- binding signal [13]: 1.28 fold enrichment (6-mer frequency, TF over GST control)
- binding signal [14]: 1.1 fold enrichment (6-mer frequency, TF over GST control)
- binding signal [15]: 1.17 fold enrichment (6-mer frequency, TF over GST control)
- binding signal [16]: 1.12 fold enrichment (6-mer frequency, TF over GST control)
- binding signal [17]: 1.1 fold enrichment (6-mer frequency, TF over GST control)
- binding signal [18]: 1.16 fold enrichment (6-mer frequency, TF over GST control)

Source: paper PMC7862700, “An all-to-all approach to the identification of sequence-specific readers for epigenetic DNA modifications on cytosine”
